According to PubChem BioAssay (NCI):
This is part of a sample that, as a whole, favours compounds with a hit. Of some 79,000 tested, about 15% had one in any assay. Active and inactive are the calls of the source. No stated cut-off is given here; in the data, active means growth inhibition above about 70%; inactive means the rest.

Assays:
[1] = NCI Yeast Anticancer Drug Screen. Data for the rad50 strain (AID 155);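 further: 0% = growth of vehicle-only cultures of the same strain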; conditions: S. cerevisiae rad50 strain growth inhibition, stronger effect = higher value
Procedure, shortened: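 Growth of the mutant yeast was measured after compound exposure and referenced to vehicle-treated cultures.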

[2] = NCI Yeast Anticancer Drug Screen. Data for the mec2-1 strain (AID 157); conditions: S. cerevisiae mec2-1 strain, stronger effect = higher value
Procedure, shortened: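 Test agents were screened against the mec2-1 yeast strain, with defined DNA repair or cell cycle alteration. Growth was scored as inhibition against vehicle-only controls.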

[3] = NCI Yeast Anticancer Drug Screen. Data for the sgs1 mgt1 strain (AID 161);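 further: 0% = growth of cultures given vehicle only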; conditions: S. cerevisiae sgs1 mgt1 strain, stronger effect = higher value
Procedure, shortened: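 Test agents were incubated with a DNA-repair-mutant yeast strain. Growth was then read and compared against vehicle-treated controls.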

[4] = NCI Yeast Anticancer Drug Screen. Data for the cln2 rad14 strain (AID 165);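 further: 0% = growth equal to vehicle treated cultures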; conditions: S. cerevisiae cln2 rad14 strain, stronger effect = higher value
Procedure, shortened: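 Growth of compound-exposed yeast (cln2 rad14 genotype) measured and expressed as inhibition relative to vehicle.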

[5] = NCI Yeast Anticancer Drug Screen. Data for the bub3 strain (AID 167); conditions: S. cerevisiae bub3 mutant strain, stronger effect = higher value
Procedure, shortened: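 Whole-cell yeast assay. The mutant strain was incubated with compounds, and growth inhibition was determined by comparison with vehicle-treated cells.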

[6] = NCI Yeast Anticancer Drug Screen. Data for the mlh1 rad18 strain (AID 175); conditions: S. cerevisiae mlh1 rad18 strain growth inhibition, stronger effect = higher value
Procedure, shortened: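 In this whole-cell yeast screen, a strain with altered DNA damage repair is challenged with compound, and its growth is measured against matched vehicle-treated controls.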

[7] = at 5.0 µM (retest, dose inferred, filed as 0.5)
[8] = at 50.0 µM (retest, dose inferred, filed as 5.0)

Measured: growth inhibition

CCCCOc1ccc(-c2c(COC(=O)NC)c(COC(=O)NC)c(C)n2C)cc1
inactive: [1]; [7] 23% | [2]; [7] 14% | [3]; [7] 21% | [4]; [7] 19% | [5]; [7] 17% | [6]; [7] 20%
active: [1]; [8] 94% | [1]; at 50.0 µM 85.3% | [2]; [8] 97% | [2]; at 50.0 µM 89.5% | [3]; [8] 99% | [3]; at 50.0 µM 90% | [4]; [8] 85% | [4]; at 50.0 µM 89% | [5]; [8] 99% | [5]; at 50.0 µM 87.3% | [6]; [8] 96% | [6]; at 50.0 µM 88.2%

CN(Cc1cnc2nc(N[Si](C)(C)C)nc(N[Si](C)(C)C)c2n1)c1ccc(C(=O)NC(CCC(=O)O[Si](C)(C)C)C(=O)O[Si](C)(C)C)cc1 (stereo not given)
active: [1]; [8] 89% | [1]; at 50.0 µM 91% | [2]; [8] 97% | [2]; at 50.0 µM 98.3% | [3]; [8] 72% | [5]; [8] 90% | [6]; [8] 81%
inactive: [1]; [7] 19% | [2]; [7] 66% | [3]; [7] 2% | [3]; at 50.0 µM 64.7% | [4]; [7] -8% | [4]; [8] 47% | [4]; at 50.0 µM 26% | [5]; [7] -4% | [5]; at 50.0 µM 69.7% | [6]; [7] 15% | [6]; at 50.0 µM 60.6%

Nc1cc(Cl)c(I)cc1Cl
inactive: [1]; [7] 7% | [2]; [7] -15% | [2]; at 50.0 µM 15.8% | [3]; [7] -1% | [3]; at 50.0 µM 50.1% | [4]; [7] -7% | [4]; at 50.0 µM 32.3% | [5]; [7] -8% | [5]; at 50.0 µM 69.2% | [6]; [7] 34%
active: [1]; [8] 98% | [1]; at 50.0 µM 74.5% | [2]; [8] 99% | [3]; [8] 100% | [4]; [8] 97% | [5]; [8] 99% | [6]; [8] 99% | [6]; at 50.0 µM 86.8%

C=C1C(=O)C23C(O)C1CC[C@H]2C12CCCC(C)(COC(C)=O)[C@H]1[C@H](O)[C@]3(O)OC2 (stereo not given in full)
active: [1]; [8] 94% | [1]; at 50.0 µM 90.4% | [2]; [8] 97% | [2]; at 50.0 µM 92.2% | [3]; [7] 83% | [3]; [8] 97% | [3]; at 50.0 µM 92.2% | [4]; [7] 77% | [4]; [8] 96% | [4]; at 50.0 µM 89.2% | [5]; [8] 96% | [5]; at 50.0 µM 90% | [6]; [8] 95% | [6]; at 50.0 µM 89.2%
inactive: [1]; [7] 28% | [2]; [7] 26% | [5]; [7] 22% | [6]; [7] 43%

COC(=O)C1CCC(=O)N1C(c1ccc(OC)cc1)c1cc(OC)c(OC)c(OC)c1 (stereo not given)
inactive: [1]; [7] 27% | [1]; [8] 45% | [1]; at 50.0 µM -33.5% | [2]; [7] 21% | [2]; [8] 15% | [2]; at 50.0 µM 8.55% | [3]; [7] 32% | [3]; [8] 42% | [3]; at 50.0 µM 1.95% | [4]; [7] 46% | [4]; [8] 40% | [4]; at 50.0 µM -7.4% | [5]; [7] 43% | [5]; [8] 41% | [5]; at 50.0 µM -8.55% | [6]; [7] 17% | [6]; [8] 20% | [6]; at 50.0 µM -10.2%
